Data: PubChem BioAssay (NCI)
The panel holds about 83,000 compounds, 20% with a hit somewhere; the sample as a whole holds those more often.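 A percent growth of 40 corresponds to 60% growth inhibition; 0 means no net growth; -100 means all cells died. Active threshold: below 10.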 Activity calls are given as the source filed them.

System: OVCAR-5 ovarian
Assay: NCI-60 one-dose screen, 48 h (100 = growth as untreated, 0 = no growth, -100 = all killed)
Conditions: 10 µM unless noted
Experimental: Growth inhibition of the OVCAR-5 human tumor cell line is measured as a screen for anti-cancer activity. Cells are grown in 96 well plates and exposed to the test compound for 48 hours. Compounds are tested at a single concentration, which is 10^-5 M for most compounds. The reported endpoint is percent growth (GI% or GIPRCNT), where numbers from 0 - 100% represent growth inhibition, and numbers from -100% - 0 represent cell death. For example, a value of 40 represents 60% growth inhibition. A value of 0 means no net growth occurred over the course of the experiment. A value of -40 indicates 40% of cells at the beginning of the experiment died by the end of the experiment. A value of -100 means all cells are dead at the end of the experiment.
NCI-60 Human Tumor Cell Lines Screen was performed using the standard one-dose NCI protocol, which is described in more detail at https://dtp.cancer.gov/discovery_development/nci-60/default.htm.
Compounds with GIPRCNT values below 10 were considered active. Activity score was based on GIPRCNT using the following formula: […]
Score is 0 for GIPRCNT values of 100 or above, 50 for GIPRCNT values of 0, and 100 for GIPRCNT values of -100.

Q: Which growth does the source give for `O/N=C/c1ccncc1` here?
A: The growth was 116% (inactive).

Q: How did the growth turn out when `COC(=O)[C@@H](Cc1c[nH]c2ccccc12)NC(=O)/C=C/c1ccccc1` was run?
A: The growth was 36% (inactive).

Q: Which growth does the source give for `COC(=O)CSc1ccc(Cl)cc1` here?
A: Its growth is 107% (inactive).

Q: How did the growth turn out when `ClCc1c(Cl)c(Cl)c(Cl)c(CCl)c1Cl` was run?
A: Its growth is 118% (inactive).

Q: How did the growth turn out when `CN(C)c1nc(-c2ccco2)n2nc(-c3ccc(Cl)cc3)cc2n1` was run?
A: The growth was 90% (inactive).

Q: Which growth does the source give for `CC(C)(C)[Si](C)(C)OC1[C@@H](O[Si](C)(C)C(C)(C)C)[C@@H](CNC(=O)NC(=O)NC(=O)CCl)O[C@H]1n1cnc2c(NC(=O)Nc3ccccc3)ncnc21` (stereo not given in full) here?
A: Its growth is 74.1% (inactive).

Q: `Nc1nc(NC2CC2)cc(-c2cccc(Cl)c2Cl)n1` was tested. Which growth did it give?
A: The growth was 87.1% (inactive).

Q: How did the growth turn out when `CCCCCCCCOC(=O)C(C)OC(=O)OCCOCCOC(=O)OC(C)C(=O)OCCCCCCCC` (stereo not given) was run?
A: The growth was 81.8% (inactive).

Q: How did the growth turn out when `O=c1c2cc(Cl)ccc2oc2ccc(OCCCCCN3CCCCCC3)cc12` was run?
A: Its growth is 97.9% (inactive).

Q: For `CCN(CC)c1ccc(/C=N/N=C(N)N)cc1`, which growth is on record?
A: Its growth is 79.8% (inactive).

Q: For `COC(=O)c1ccc2c(c1)nc(-c1cc3ccccc3[nH]c1=O)n2-c1cc(C(C)(C)C)[nH]n1`, which growth is on record?
A: The growth was 96.6% (inactive).

Q: `CCOC(=O)c1cc(C(=O)OCC)c(C)nc1C` was tested. Which growth did it give?
A: The growth was 99.8% (inactive).

Q: How did the growth turn out when `Clc1cc2nc(-c3ccccc3)c(-c3ccccc3)nc2cc1Cl` was run?
A: The growth was 98.6% (inactive).

Q: How did the growth turn out when `C=CC(=O)N1CN(C(=O)C=C)CN(C(=O)C=C)C1` was run?
A: Its growth is 109% (inactive).

Q: How did the growth turn out when `O=C(Nc1ccccc1)c1cc2ccccc2s1` was run?
A: Its growth is 81.7% (inactive).

Q: `Nc1c(C(=O)Nc2ccccc2)sc2nc3c(cc12)C(=O)CCC3` was tested. Which growth did it give?
A: The growth was 59.9% (inactive).

Q: `Cc1ccccc1NC(=O)c1sc2nc3c(cc2c1N)C(=O)CCC3` was tested. Which growth did it give?
A: The growth was 80.8% (inactive).

Q: With `COc1cc(/C=C\c2cc(/C=C\c3ccc(O)c(OC)c3)n(C(=O)Nc3ccc(C(F)(F)F)cc3)n2)ccc1O` as the molecule, how does the growth read?
A: Its growth is 115% (inactive).

Q: How did the growth turn out when `Cc1ccc(NC(=O)c2cc(NCc3cc(O)ccc3O)ccc2O)cc1` was run?
A: Its growth is 125% (inactive).

Q: `NC(N)=N/N=C/c1ccc(Cl)cc1` was tested. Which growth did it give?
A: Its growth is 89.6% (inactive).

Q: Which growth does the source give for `CC1=C(O)C(=O)CC1` here?
A: The growth was 112% (inactive).

Q: `COc1cc(C)c(Cl)cc1C1=NN(c2ccc(S(N)(=O)=O)cc2)C(/C=C/c2ccccc2)C1` (stereo not given) was tested. Which growth did it give?
A: The growth was 104% (inactive).

Q: Which growth does the source give for `COc1cc(C2CC(c3cccc(Nc4ccnc5cc(Cl)ccc45)c3)=NN2C=O)cc(OC)c1OC` (stereo not given) here?
A: The growth was 41.6% (inactive).

Q: For `CCCCCCCCCCCCCCCCCC(=O)[O][Sn]([CH2]CCC)([CH2]CCC)[CH2]CCC`, which growth is on record?
A: Its growth is -71.1% (active).

Q: How did the growth turn out when `CCN(CC)CCCCCCCCNc1c2ccc(Cl)cc2nc2ccc(OC)cc12` was run?
A: The growth was -24% (active).

Q: With `CCCCSc1ncnc2c1ncn2C1CCCCO1` (stereo not given) as the molecule, how does the growth read?
A: The growth was 99.1% (inactive).

Q: With `CC1(C)CN(CCNc2nccc(-c3c(-c4cccc(O)c4)nc4sccn34)n2)S(=O)(=O)N1` as the molecule, how does the growth read?
A: The growth was 94.1% (inactive).

Q: `CCN(CC)C(=O)O/N=C(/C)c1ccccc1` was tested. Which growth did it give?
A: The growth was 103% (inactive).

Q: With `Cn1c(-c2ccccc2)cc(=O)n1-c1ccccc1` as the molecule, how does the growth read?
A: Its growth is 104% (inactive).

Q: With `O=C1C(Cl)=C(Nc2cccc3ccccc23)C(=O)c2ccccc21` as the molecule, how does the growth read?
A: Its growth is 134% (inactive).

Q: For `CN1C(=O)C(C(=O)/C=C/c2ccccc2C(=O)O)C(=O)N(C)C1=O`, which growth is on record?
A: Its growth is 104% (inactive).

Q: For `CC1=CC(=O)OC1C/C=C(\C)CCC1[C@@]2(C)CCC[C@@](C)(C(=O)O)C2CC[C@@]1(C)O` (stereo not given in full), which growth is on record?
A: Its growth is 111% (inactive).

Q: For `COc1cc(CN(CCC(O)N2CCCC2=O)Cc2ccc3c(c2)OCO3)cc(OC)c1OC` (stereo not given), which growth is on record?
A: Its growth is 98.5% (inactive).

Q: Which growth does the source give for `CC(C)(CCc1ccccn1)C(=O)CCCc1ccccn1` here?
A: The growth was 103% (inactive).

Q: How did the growth turn out when `CCN1C(=O)N(CC)C2C1N=C(SC)N2/N=C/C=C/c1ccccc1OC` (stereo not given) was run?
A: Its growth is 37.2% (inactive).

Q: With `COc1cc(NCCC2CCCCN2)c2ncccc2c1OC` (stereo not given) as the molecule, how does the growth read?
A: The growth was 115% (inactive).

Q: For `COC(=O)C(Br)(C(=O)OC)C(Br)C(Br)C(Br)c1ccccc1` (stereo not given), which growth is on record?
A: The growth was 126% (inactive).

Q: Which growth does the source give for `CC(C)[C@@]12C[C@@H](OC(=O)C3CO3)[C@@](C)(O1)[C@@H]1CC[C@@H](C)[C@H]1[C@@H]2OC(=O)/C=C/c1ccccc1` (stereo not given in full) here?
A: Its growth is 100% (inactive).

Q: With `c1cn2cc(-c3ccc4ncn(C5CCCCC5)c4c3)nc(-c3ccc4c(c3)ncn4C3CCCCC3)c2n1` as the molecule, how does the growth read?
A: The growth was -24% (active).

Q: How did the growth turn out when `COc1cc(C2CC(=O)Nc3c2cnn3C)cc(OC)c1OC` (stereo not given) was run?
A: The growth was 109% (inactive).
